# Compound activity deposited in PubChem by National Center for Advancing Translational Sciences (NCATS).
# The list is not random: actives were taken first. Their share in the collection is about 2.4%.
# D2 PAM-1 – human D2 receptor positive allosteric modulation. DiscoveRx D2 beta-arrestin cells, luminescence, 90 min; 100% = 57 uM dopamine signal. AID 624464. P14416. 0.23% of 360,000 active. potentiation, % (concentration not given with the values); in the data active = potentiation above about 50%; inconclusive = mostly about 30% to 49%
# Target sequence (P14416 whole entry, looked up): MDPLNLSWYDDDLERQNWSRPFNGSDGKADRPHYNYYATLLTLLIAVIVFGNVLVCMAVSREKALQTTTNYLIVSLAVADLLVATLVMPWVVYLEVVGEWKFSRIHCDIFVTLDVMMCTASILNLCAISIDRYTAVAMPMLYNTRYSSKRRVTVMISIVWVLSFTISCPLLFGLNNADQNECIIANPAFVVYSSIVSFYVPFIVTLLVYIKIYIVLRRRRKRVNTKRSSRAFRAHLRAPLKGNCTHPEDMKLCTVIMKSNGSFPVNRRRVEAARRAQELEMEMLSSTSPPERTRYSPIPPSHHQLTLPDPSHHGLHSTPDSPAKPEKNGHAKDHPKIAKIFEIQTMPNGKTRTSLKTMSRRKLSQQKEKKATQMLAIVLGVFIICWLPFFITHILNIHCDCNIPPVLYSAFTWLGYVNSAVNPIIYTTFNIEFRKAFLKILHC
#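 PathHunter beta-arrestin assay in DiscoveRx D2 cells. Compounds were added with an EC20 of dopamine (50 nM final) for 90 min at 37 deg C. Luminescence was read 1 h after detection reagent, with 57 uM dopamine as the EC100 control.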
# D2 ag-1 – agonists of human D2 dopamine receptor; P14416; HEK293 T-REx D2 cells, calcium flux agonist mode; activation, % at 2 µM; 0.53% of 340,000 active; AID 485358;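 active = activation over 3 SD above normal in the single-dose calcium agonist read, cut at about 30% in these data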
#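 In this primary screen, compounds producing a positive calcium signal within 180 s of addition to tetracycline-induced, force-coupled HEK293 Trex D2 cells are flagged; cells are dye-loaded with a no-wash calcium kit beforehand.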
# D2 PAM-2 – positively modulates the human D2 dopamine receptor allosterically | P14416 | HEK293 T-REx D2, calcium flux, EC20 dopamine potentiation | potentiation, % at 10 µM | 0.34% of 340,000 active;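 active = potentiation over 3 SD above the plate norm, cut at about 30% in these data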
#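 Using a no-wash calcium dye in inducible, force-coupled HEK293 Trex cells expressing D2, we tracked fluorescence each second for 180 s after compound, then for 180 s after EC20 dopamine to detect augmented signalling.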
# D2 ag-2 – agonists of human D2 dopamine receptor (beta-arrestin); P14416; DiscoveRx PathHunter D2 beta-arrestin, luminescence, 90 min; 100% = 57 uM dopamine signal; activation, % (concentration not given with the values); 0.084% of 360,000 active; AID 624465; in the data active = activation above about 40%; inconclusive = between about 15% and that limit
#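 Agonist mode: compounds alone added to overnight-plated D2 PathHunter cells for 90 min at 37 C, with 57 uM final dopamine (EC100) defining full response. Beta-arrestin recruitment detected by chemiluminescent reagent, read after 1 h at ambient temperature.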
# D2 antag – antagonizes the human D2 dopamine receptor | P14416 | HEK293 TREx D2 cells, calcium flux, dopamine EC80 | inhibition, % at 10 µM | 2% of 340,000 active | AID 485344; in the data active = inhibition above about 30%; inactive = below that, where a call was filed
#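 Read-out: kinetic calcium fluorescence (1 cycle/s) in inducible HEK293 T-REx D2 cells after an EC80 dopamine addition that followed 180 s compound preincubation. Loss of the dopamine response indicates antagonism.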
# Numbers stand for hits; 0 = inactive; ? = inconclusive; - = no result given.
SMILES,D2 PAM-1,D2 ag-1,D2 PAM-2,D2 ag-2,D2 antag
Cc1c(NC(=O)c2ccc(Br)o2)c(=O)n(-c2ccccc2)n1C,0,0,30.8,0,0
COc1cccc(/C=C/C(=O)Nc2ccc(C(=O)Nc3cccc(S(N)(=O)=O)c3)cc2)c1OC,0,0,0,0,77.1
Cc1c(CN2CCCC(C(=O)Nc3cccc(-n4cccn4)c3)C2)cnn1C (stereo not drawn),0,0,0,0,46.6
CC(C)C[C@H]1COCCS(=O)(=O)N1Cc1ccc(Cl)c(Cl)c1,0,-,-,0,-
COc1ccc(NC(=O)C2CCN(S(=O)(=O)c3cccc4nonc34)CC2)c(OC)c1,0,0,0,0,0
O=C(COC(=O)c1ccc(O)cc1)NCc1ccc2c(c1)OCO2,0,0,0,0,0
O=C(COC(=O)c1ccc(F)cc1F)NCCNC(=O)COC(=O)c1ccc(F)cc1F,0,0,0,0,0
O=C(COc1ccc2ccccc2c1)NNC(=O)c1ccccc1,0,0,0,0,47.6
Cc1nc2ccccc2n1CCC(=O)O,0,0,0,0,0
O=C(/C=C/c1cccs1)NC1CCS(=O)(=O)C1 (stereo not drawn),0,31.8,0,0,0
COc1ccc(C(=O)c2ncc(C(F)(F)F)cc2Cl)cc1,0,0,0,0,0
COC(=O)CS(=O)(=O)c1nc2ccccc2nc1N1CCCCC1,-,0,0,-,-
O=C(CSc1ccccc1)Nc1ccc2c(c1)OCCO2,0,0,0,0,0
CCn1c2ccccc2c2cc(NC(=O)N3CCCCC3)ccc21,0,-,-,0,-
Cc1cc(C(=O)CN2C(=O)C(=O)N(C3CCCC3)C2=O)c(C)n1CCc1ccccc1,0,0,0,0,0
CC(=O)N1c2ccc(S(=O)(=O)N3CCCC3C(=O)Nc3ccc(C)cc3)cc2CC1C (stereo not drawn),0,0,0,0,37
Cc1c(C)c2cc(Cl)c(OCC(=O)NC3CC(C)(C)NC(C)(C)C3)cc2oc1=O,0,0,0,0,0
COc1ccc(C(=O)NCCc2cnc[nH]2)cc1OC,0,0,0,0,34.9
O=C(O)CCN1C(=O)c2ccc(NC(=O)COc3ccccc3)cc2C1=O,0,0,0,0,0
COc1cc(C(=O)OCc2ccccc2C#N)ccc1OCC(=O)N1CCOCC1,0,0,0,0,0
COc1ccc(NC(=O)CS(=O)(=O)c2cn(CC(=O)N(C(C)C)C(C)C)c3ccccc23)c(OC)c1,0,0,0,0,0
COc1ccccc1CNC(=O)Cn1ncc2c(C)n(Cc3ccccc3Cl)c(C)c2c1=O,-,0,0,-,-
CCCCN1C[C@H](CSC)[C@@H](CC(=O)Nc2ccc(Br)cc2)C1=O,-,-,-,0,-
O=C(O)C1CC=CCC1C(=O)NCCCCc1ccccc1 (stereo not drawn),0,0,0,0,34
Cc1cc(N2CCN(Cc3nc(-c4ccc(F)cc4)oc3C)CC2)cc(C)n1,0,0,0,0,0
SMILES,D2 PAM-1,D2 ag-1,D2 PAM-2,D2 ag-2,D2 antag
O=C1c2ccccc2NC(c2ccco2)N1NS(=O)(=O)c1ccccc1 (stereo not drawn),0,0,0,0,33
c1cnc2c(C3NCCc4c3[nH]c3ccccc43)cccc2c1 (stereo not drawn),0,0,0,0,35.8
O=C(NC1=NCCS1)C12CC3CC(CC(C3)C1)C2,0,0,0,0,50
O=C(COC(=O)C1CCN(S(=O)(=O)c2cccs2)CC1)Nc1ccccc1Br,0,0,0,0,0
COc1cc(/C=N/NC(=O)C(=O)NCc2cccnc2)ccc1O,0,0,0,0,0
CC(=O)NC(CC(=O)OCC(=O)N1c2ccccc2NC(=O)C1(C)C)c1ccccc1 (stereo not drawn),0,0,0,0,52.4
Cc1cc([N+](=O)[O-])ccc1NC(=S)NC1CCCC1,0,0,0,0,0
CCN1CCN(C2CC(=O)NC2=O)CC1 (stereo not drawn),-,0,0,-,0
Cc1c(NC(=O)COC(=O)Cc2ccc(Br)cc2)c(=O)n(-c2ccccc2)n1C,0,0,0,0,0
CCC(=O)NC1=C(NC(C)c2ccccc2)C(=O)c2ccccc2C1=O (stereo not drawn),?,0,0,0,0
CC(C)c1ccc(CN2CCC(n3nccc3NC(=O)C3CCCC3)CC2)cc1,0,-,-,0,-
COc1ccccc1C(=O)N(C)c1nnc(-c2ccccc2)s1,0,0,0,0,0
Cc1cccc(NC(=O)CNC(=O)CN2C(=O)NC3(CCCc4ccccc43)C2=O)c1C (stereo not drawn),0,0,0,0,0
CCN1CCCC1CNC(=O)c1cc2c(OC)c(OC)c(OC)cc2[nH]1 (stereo not drawn),0,0,0,0,82.7
O=C(CN1CCN(C2CCCCC2)CC1)c1c[nH]c2ccccc12,0,0,0,0,41.6
CC1CCN(CCOc2cc(Cl)ccc2Cl)CC1,0,0,0,0,72
Cc1cccc(C)c1C(OCCN(C)C)C1CCCCC1 (stereo not drawn),0,0,0,0,89
Cc1cccc(-n2ccnc2CN2CCC(CO)(Cc3ccccc3)CC2)c1,0,0,0,0,0
CCOC(=O)C1CCN(C/C=C/c2ccccc2[N+](=O)[O-])CC1,0,0,0,0,48.4
COc1cc2c(cc1OC)CN(C(=O)C1CCN(S(=O)(=O)c3ccccc3F)CC1)CC2,0,0,0,0,0
Cc1ccc(CNc2ncnc3c2c(-c2ccccc2)cn3-c2ccccc2)cc1,-,0,0,-,-
CC(C)OCCCNC(=O)c1ccc2c(c1)S(=O)(=O)c1ccccc1C2=O,72.0,0,0,0,0
COc1ccc(OCC(O)CNC(=O)Nc2cc(F)ccc2C)cc1 (stereo not drawn),0,0,0,0,38
Cc1ccc(S(=O)(=O)N2CCOCC2)cc1NC(=O)CNCc1ccccc1Cl,0,39.1,0,0,0
O=C1CC(c2ccccc2)CC(=NCCO)/C1=C(\O)CCCN1C(=O)c2ccccc2C1=O (stereo not drawn),0,0,50.9,0,0
SMILES,D2 PAM-1,D2 ag-1,D2 PAM-2,D2 ag-2,D2 antag
CC1CCCN(c2nc3c(c(=O)n(C)c(=O)n3C)n2CCSc2nc3ccccc3o2)C1 (stereo not drawn),0,0,30.4,0,0
O=C(CSc1nnc(-c2ccccn2)n1Cc1ccccc1)Nc1ccc2c(c1)OCO2,0,0,32.2,0,0
O=C1CN(C(=O)COc2ccc(F)cc2Cl)c2ccccc2N1,0,0,0,0,0
Cc1ccc(C(C(=O)NC2CCCC2)N(C(=O)Cc2cccs2)c2ccc3c(c2)OCCO3)cc1 (stereo not drawn),0,0,0,0,48.1
CCOc1cc2[nH]c(=O)n(CCCC(=O)N3CCN(c4ccc(OC)cc4)CC3)c(=O)c2cc1OCC,-,0,0,-,-
COc1cc(/C=C2\SC(=S)N(C(C(=O)O)c3ccccc3)C2=O)ccc1O (stereo not drawn),0,32.5,0,0,0
COc1cccc(/C=C/C(=O)OCC(=O)Nc2ccc(Cl)c(S(=O)(=O)N(C)C)c2)c1,0,0,0,0,0
COc1ccc(S(=O)(=O)N2CCC(N3CCCCC3)CC2)cc1,0,0,0,0,0
CCOC(=O)c1c(NC(=O)Nc2ccc(Cl)cc2)sc(C)c1C,0,0,0,0,36
